Screening data as filed in PubChem BioAssay.
The list is not random: actives were taken first. Their share in the collection is about 7.3%.
NPC1 prom act = activates the NPC1 promoter | Huh7 NPC1 promoter luciferase reporter, 24 h | Potency, µM (series often up to 9.22 µM), without a hit: at the highest dose activation, actives largely listed as activators | actives 2.4% (n = 320,000) | AID 485313; note: % of control where 0% means no effect; nearly all actives have a fitted effect of over 60% in size
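Luciferase expression driven by the NPC1 promoter was measured in stably transfected Huh7 cells after a 24 h compound incubation, using a luciferase reagent and a luminescence read.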
ELG1 genotox = inducers of genotoxicity in HEK293T ELG1-luciferase cells | HEK293T ELG1-luciferase reporter, luminescence, 16 h | Potency, µM (series often up to 46 µM), for the others: top-dose activity change, positive = activation, most hits filed as activators | actives 1.3% (n = 330,000) | AID 504466; note: % of control where 0% means no effect; nearly all actives have a fitted effect of over 60% in size
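Reporter readout depends on ELG1 protein level, which increases with genetic stress. After 16 hr compound exposure at 37 °C, luciferase activity was quantified using ONE-Glo.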
FLuc counter = counter-screen for miR-21 project: firefly luciferase inhibitors or activators. P08659. purified FLuc, Km substrates, luminescence inhibition. Potency, µM (top dose mostly 57.5 µM), inactives show at the top dose activity change, negative = inhibition, most hits filed as inhibitors. actives 6.9% (n = 360,000). AID 588342;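 note: plate controls were vehicle for no effect and reference inhibitor for full effect; nearly all actives have a fitted effect of over 55% in size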
Target sequence (P08659 whole entry, looked up): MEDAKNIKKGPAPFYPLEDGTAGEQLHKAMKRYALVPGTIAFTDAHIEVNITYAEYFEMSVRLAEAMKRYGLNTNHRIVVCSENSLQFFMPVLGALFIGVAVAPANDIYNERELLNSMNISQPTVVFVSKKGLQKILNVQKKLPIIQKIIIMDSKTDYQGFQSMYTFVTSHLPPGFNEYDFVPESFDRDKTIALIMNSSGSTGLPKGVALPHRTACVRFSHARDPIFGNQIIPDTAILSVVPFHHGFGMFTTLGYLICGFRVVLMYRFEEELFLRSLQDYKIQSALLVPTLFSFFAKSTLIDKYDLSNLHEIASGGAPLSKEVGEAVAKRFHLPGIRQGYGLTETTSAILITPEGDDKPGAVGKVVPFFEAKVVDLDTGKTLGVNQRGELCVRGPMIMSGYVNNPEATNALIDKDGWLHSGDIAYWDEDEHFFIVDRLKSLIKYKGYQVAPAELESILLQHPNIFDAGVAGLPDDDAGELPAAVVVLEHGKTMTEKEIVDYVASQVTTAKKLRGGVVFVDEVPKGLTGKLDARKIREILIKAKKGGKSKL
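Purified P. pyralis luciferase (10nM final) with 10uM D-luciferin and 10uM ATP (Km levels) in 50mM Tris acetate pH 7.5, 10mM Mg acetate, 0.01% Tween-20, 0.05% BSA; qHTS 6-point titration, ~60 µM downward; luminescence read.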
SMN2 splice enh = SMN2 splice variant enhancement; HEK293 SMN2-luciferase splicing reporter, luminescence, 30-36 h; Potency, µM (highest dose often 46.1 µM), inactives show at the top dose activity change, positive = activation, most hits filed as activators; actives 2.8% (n = 210,000); note: % of control where 0% means no effect; nearly all actives have a fitted effect of over 55% in size
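qHTS luciferase splicing reporter: luminescence rises when SMN2 exon 7 is included in transfected HEK293 cells. Compound exposure lasted 30-36 h at 37C, with 4.5 mM final sodium butyrate as control, followed by a ONE-Glo read.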
Rab9 prom act = activates the Rab9 promoter; AID 485297; Huh7 Rab9 promoter-luciferase reporter, luminescence, 24 h; actives 2.8% (n = 320,000); Potency, µM (series often up to 9.22 µM), inactives show top-dose activation, negative = inhibition, actives largely listed as activators; note: % of control where 0% means no effect; nearly all actives have a fitted effect of over 60% in size
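Rab9 promoter-driven luciferase in stably transfected Huh7 cells; 1500 cells/well rested 2 h, exposed to compound in DMSO for 24 h at 37 °C, 5% CO2. Luminescence read 10 min after adding luciferase reagent at ambient temperature.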
KinaseGlo FLuc = blocks Kinase-Glo luciferase, a counter-screen artifact; Q27757; Kinase-Glo luciferase, ATP luminescence, 8 min; Potency, µM (titrated, usually from 38.3 µM), for the others: top-dose activity change, negative = inhibition, most hits filed as inhibitors; actives 0.28% (n = 200,000); AID 1379; note: % is set by controls: 0 for no effect and ±100 for the full control effect; nearly all actives have a fitted effect of over 60% in size
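Compound is pinned into ATP-containing buffer (10 uM ATP, imidazole pH 7.2, 7 mM MgCl2). Kinase-Glo luciferase reagent is then added. Light output is recorded following an 8-min room-temperature incubation.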
Numbers without * were called inactive; ? = inconclusive; nt = no result given; [ ] = dose if it differs, or a comment. Calls come from the whole dose curve; as a rule, active = well fitted curve in the direction sought with a large enough effect; inconclusive = small, poorly fitted or top-dose-only effect, or another doubt; inactive = no such curve, though single readings can be large; an effect the other way counts as inactive or inconclusive. Potency is the fitted concentration of half-maximal effect.

SMILES | NPC1 prom act | ELG1 genotox | FLuc counter | SMN2 splice enh | Rab9 prom act | KinaseGlo FLuc
CCOc1ccccc1NC(=O)CSc1nc2ccccc2nc1Cc1ccc(C)cc1 | nt | nt | -9.6% | nt | nt | nt
COC(=O)c1c(-c2ccc(C)cc2)csc1NC(=O)c1c(-c2ccccc2)noc1C | -2.0% | -2.3% | 0.3% | 68.3% | -1.1% | 3.4%
CS(=O)(=O)c1ccc2nc(NC(=O)c3ccc(NS(=O)(=O)c4ccc(F)c(F)c4)cc3)sc2c1 | 8.3% | -7.1% | ? | nt | -2.2% | nt
Cc1cc(=O)[nH]c(N=N/C(=N/Nc2ccccc2C)c2ccccc2)n1 | -16.4% | 4.1% | -19.9% | -94.1% | -28.8% | ?
Cc1ccc(C2c3cccn3CCN2S(=O)(=O)c2ccc([N+](=O)[O-])cc2)cc1 (stereo unspecified) | nt | nt | -5.2% | nt | nt | nt
CCN=C1S/C(=C\c2sccc2C)C(=O)N1CC | ? | ? | 12µM* | 24.4% | ? | -0.9%
O=[N+]([O-])c1ccc(S(=O)(=O)Nc2ccc(-c3ccc(N4CCOCC4)nn3)cc2)cc1 | 9.9% | 16.9% | 26.9µM* | nt | 21.1% | nt
CC(OC(=O)/C=C/c1ccccc1)C(=O)Nc1ccc2c(c1)OCCO2 (stereo unspecified) | -0.1% | 1.1% | 0.3% | nt | -3.7% | nt
Cc1ccc(-c2nc3ccccc3[nH]2)cc1NC(=O)/C=C/c1ccco1 | 23.5% | -3.4% | 8.49µM* | 7.4% | ? | -7.1%
CCC1CCCCN1C(=O)Cn1c(=O)n(CCCCCC(=O)NCc2ccccc2Cl)c(=O)c2sccc21 (stereo unspecified) | nt | nt | ? | -0.8% | nt | nt
COc1ccc(Nc2oc(COc3ccc(C)cc3)nc2C#N)cc1 | 0.4% | 0.7% | -18.5% | -87.3% | -3.8% | 2.6%
COc1ccc(-n2ncc3c2ncn2nc(-c4ccc(Cl)cc4Cl)nc32)cc1 | nt | nt | -0.3% | -2.5% | nt | nt
Cc1cccnc1NC(=O)CCNC(=O)c1ccc(Cl)cc1 | 1.2% | 7.5% | 5.2% | nt | 3.7% | nt
O=C(Nc1cccc(-c2nc3ccccc3[nH]2)c1)c1ccco1 | 12.6% | -9.3% | 15.1µM* | 4.7% | 0.0% | 9.2%
CC(C)Oc1ccc2c(=O)c(-c3ccccc3)coc2c1 | 0.794µM* | 9.2µM* | 1.69µM* | 3.16µM* | 0.891µM* | -5.2%
Cc1cc(C)c2oc(-c3ccc(Cl)c(NC(=O)c4cccs4)c3)nc2c1 | nt | nt | 4.26µM* | 7.8% | nt | nt
COc1cc(OC)cc(C(=O)NC2=NCCS2)c1 | 3.3% | ? | 10.7µM* | 7.9% | 26.2% | -6.1%
O=C(CSc1ccc(-c2ccc(Cl)cc2)nn1)N1CCCc2ccccc21 | -2.0% | -3.6% | 15.1µM* | -27.2% | 4.5% | 4.0%
O=C(COc1ccccc1)c1cn(CC(=O)N2CCCC2)c2ccccc12 | -0.6% | 0.9% | 21.3µM* | -8.3% | -1.8% | -2.9%
O=C(NC1=NCCS1)c1cccc(N2C(=O)c3ccccc3C2=O)c1 | -4.4% | 0.4% | -12.4% | -11.7% | 0.4% | 0.5%
N/C(=N\OC(=O)c1cccc(F)c1)c1cccc([N+](=O)[O-])c1 | 25.7% | ? | 1.51µM* | nt | 20.6% | nt
COC(=O)c1ccc(NC(=O)c2cc3sccc3n2C)cc1 | 19.0% | 0.0% | 10.7µM* | nt | -17.0% | -5.2%
CC1CCN(C(=O)c2ccc(-c3ccccc3Cl)o2)CC1 | 0.891µM* | ? | 2.13µM* | nt | 0.316µM* | nt
CC(=O)N1CCc2cc(S(=O)(=O)NC(Cc3ccccc3)C(=O)NCc3ccccc3)ccc21 (stereo unspecified) | nt | nt | 5.3% | -7.5% | nt | nt
COc1cccc(/C=C2\CCCCC2=O)c1 | 4.9% | 7.5% | ? | nt | 3.6% | nt
O=C(/C=C/c1ccc2c(c1)OCCCO2)c1ccc2ccccc2c1O | 3.16µM* | ? | 2.69µM* | -34.3% | ? | -2.1%
O=C(Nc1ccc2c(c1)OCCO2)c1ccc(Br)o1 | 1.26µM* | ? | 2.13µM* | 14.1µM* | 1.58µM* | ?
CCOc1ccc(-n2c(=O)c3c4c(sc3n(Cc3cccc(C)c3)c2=O)CCCC4)cc1 | nt | nt | -0.4% | 5.6% | nt | nt
O=C(Nc1ccc(Br)c2cccnc12)c1cccc2ccccc12 | nt | nt | 0.4% | 9.8% | nt | nt
